Reference: PubChem BioAssay (NCI)
This is part of a sample that, as a whole, favours compounds with a hit. Of some 83,000 tested, about 20% had one in any assay.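 Method: cells in 96-well plates; compound added at one concentration; 48 h incubation; percent growth measured; values under 10 scored active.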 Values without a mark were called inactive. Calls of active or inactive are those of the source.

What was measured:
Assay in all cases: NCI-60 one-dose screen, 48 h (100 = growth as untreated, 0 = no growth, -100 = all killed)
Conditions in all cases: 10 µM
[1] = system: T-47D breast
[2] = system: BT-549 breast
[3] = system: MDA-MB-435 melanoma
[4] = system: SW-620 colon
[5] = system: MCF7 breast
[6] = system: HCT-116 colon
[7] = system: HCC-2998 colon
[8] = system: KM12 colon
[9] = system: MDA-MB-468 breast

| SMILES | growth [1] | growth [2] | growth [3] | growth [4] | growth [5] | growth [6] | growth [7] | growth [8] | growth [9] |
| --- | --- | --- | --- | --- | --- | --- | --- | --- | --- |
| N#C/C(=C\c1ccc(N(c2ccccc2)c2ccccc2)cc1)C(N)=O | -26.7% (active) | 69.6% | 92.7% | 45.6% | 6.51% (active) | 14.9% | 73.7% | 78.6% | -91.2% (active) |
| Cc1cc(C)nc(/N=C(\N)Nc2ccc(S(=O)(=O)Nc3nc(C)cc(C)n3)cc2)n1 | 100% | 117% | 109% | 109% | 95.1% | 110% | 113% | 111% | 106% |
| N#Cc1c(NC(=O)c2ccc(C(F)(F)F)c(Cl)c2)sc2c1CCC(=O)C2 | -53% (active) | -82.1% (active) | -68.4% (active) | -56.8% (active) | -3.57% (active) | -44.9% (active) | -74.4% (active) | -28.4% (active) | -71.2% (active) |
| CONC[C@]1(C)C=C2C(=O)[C@](C)(O)C3(CC3)C(C)=C2[C@H]1O | 0.0161% (active) | -63.6% (active) | -84.7% (active) | 3.2% (active) | -36.3% (active) | 14.5% | -76.9% (active) | 7.08% (active) | -90.8% (active) |
| Cc1ccc(/C=C/C(=O)c2ccc(NC(=O)CSc3nnc(-c4c[nH]c5ccccc45)n3-c3ccccc3)cc2)cc1 | 54.2% | 95.7% | 72.8% | 90.1% | 8.55% (active) | -40.2% (active) | 83.8% | 78.7% | 85.7% |
| CC(=C(c1ccc(OCCN2CCCCCC2)cc1)c1ccc(OCCN2CCCCCC2)cc1)c1ccc(Cl)cc1 | -58.8% (active) | -65.5% (active) | -100% (active) | -61.1% (active) | -79.6% (active) | -61.9% (active) | -97.8% (active) | -73% (active) | -91.6% (active) |
| OCCNc1oc(-c2ccccc2)nc1[P+](c1ccccc1)(c1ccccc1)c1ccccc1 | 4.49% (active) | -27.9% (active) | 4.92% (active) | 13.5% | 2.37% (active) | 7.76% (active) | 9.06% (active) | -35.9% (active) | -43.2% (active) |
| CNCc1cccc2c1OCCCCCC[C@@](C)(O)CC1(CC1)S(=O)(=O)c1ccc(cc1)-c1cnc(N)c(n1)C(=O)N2 | 33.7% | -75.2% (active) | -95.2% (active) | -84.6% (active) | -90% (active) | 0.182% (active) | -100% (active) | -68.7% (active) | -98% (active) |
| COc1ccc(/C=C/C(=O)c2ccc(S(=O)(=O)NCCNc3nc(Nc4ccc(F)cc4)nc(N(C)C)n3)cc2)cc1 | 18.4% | 36.2% | 25.1% | 26.4% | -15.2% (active) | -67% (active) | 59.3% | -26.1% (active) | -3.57% (active) |
| CN(C)c1ccc(/C=C/c2nc3ccccc3c(=O)n2CC(=O)Nc2ccccc2)cc1 | 49.3% | -1.24% (active) | 60.2% | 57.8% | 26% | 31.1% | 58.2% | 75.7% | -4.96% (active) |
| Cc1ccc(-c2nc3ccc(C(=O)N=Nc4c(O)[nH]c5ccc(Cl)cc45)cc3[nH]2)cc1 | -4.44% (active) | -1.74% (active) | -61.5% (active) | -34% (active) | -26.9% (active) | 0.963% (active) | -66.8% (active) | 4.98% (active) | -75% (active) |
| COc1ccc2[nH]c(=O)c(CSc3ccc(Nc4nccc(-c5ccc(Cl)cc5)n4)cc3)cc2c1 | 78.6% | 104% | 111% | 105% | 84.5% | 78.9% | 115% | 102% | 97.9% |
| O=C(CNc1nc(-c2ccccc2)cs1)Nc1ccc(Br)cc1 | -51.4% (active) | -61.2% (active) | -1.09% (active) | -64.6% (active) | -82.2% (active) | -44.9% (active) | -98.1% (active) | -68.3% (active) | -84.1% (active) |
| Cc1ccc(-c2cc(C(=O)N=Nc3c(O)[nH]c4ccccc34)c3ccccc3n2)cc1 | 43.8% | 34.5% | 5.71% (active) | 8.14% (active) | 6.61% (active) | -15.8% (active) | 48.4% | 23.9% | 26.3% |
| CC(=O)Nc1nc(-c2ccc(N3CCN(C)CC3)c(NS(=O)(=O)c3ccc(C(F)(F)F)cc3)c2)cs1 | 25.4% | -29.4% (active) | 6.38% (active) | -41.6% (active) | 6.99% (active) | -75.8% (active) | 15.4% | 2.44% (active) | -29.3% (active) |
| CC1=C(C(=O)OC(C)C)C(c2ccc(O)cc2)NC(=S)N1 (configuration not stated) | 102% | 82.7% | 110% | 120% | 97.7% | 98.1% | 107% | 106% | 99% |
| O=C1c2ccccc2C(=O)c2c1c(C(=O)c1ccc(Cl)cc1)n1c2ccc2c3ccccc3ccc21 | 104% | 119% | 114% | 101% | 93% | 104% | 116% | 103% | 112% |
| CC(=O)Nc1ccc(-n2cnc3cc(-c4ccc(NS(C)(=O)=O)cc4)ccc32)cc1 | 63.2% | 75.4% | 51.7% | 71.5% | 16.8% | 33.9% | 21.5% | 39.8% | 54.6% |
| O=C(c1ccc(Cl)cc1)C1[C@H](c2ccc(Br)cc2)[C@@H](c2ccccc2)NC12C(=O)Nc1ccc(Br)cc12 (some centres not stated) | -54% (active) | -73.3% (active) | -88.8% (active) | -71.6% (active) | -43.3% (active) | 1.39% (active) | -98.5% (active) | -50.8% (active) | -98.9% (active) |
| O=C1Nc2cc(Cl)ccc2/C1=C/c1ccc(OCc2ccc(Br)cc2F)cc1 | -48.4% (active) | -18.7% (active) | -27.5% (active) | -56% (active) | 6.09% (active) | -73% (active) | 19.5% | -7.72% (active) | -70.1% (active) |
| COc1cc(/C=C/C(=O)c2cc(OC)c(OC)c(OC)c2)ccc1Oc1nc(Nc2ccc(F)cc2)nc(N(C)C)n1 | 25.9% | -89.8% (active) | -62.4% (active) | 1.14% (active) | 2.35% (active) | -77.6% (active) | -81.5% (active) | -41.1% (active) | -39.6% (active) |
| O=C(Nc1ccccc1)Nc1nc2ccccc2s1 | 25.5% | 89.6% | 97.2% | 111% | 21.4% | 85.9% | 85% | 90.1% | -1.66% (active) |
| Cc1ccc(-c2ccc(SCC(=O)Nc3ccc(S(N)(=O)=O)cc3Br)nn2)cc1 | 35.2% | 14.2% | 61.9% | 60% | 32.4% | -7.84% (active) | 39.4% | 38.3% | -21.3% (active) |
| O=C(Cn1cc(CSc2nnc3oc4ccccc4n23)nn1)Nc1cccc(Cl)c1 | 45.2% | 83.1% | 74.4% | 103% | 49% | 71.8% | 84.7% | 70.6% | 37.7% |
| COc1ccc(-c2cc(C(=O)N=Nc3c(O)[nH]c4ccccc34)c3ccccc3n2)cc1 | 12.1% | 72.9% | 0.986% (active) | -30.2% (active) | -49.6% (active) | -43.3% (active) | -16.4% (active) | -11.1% (active) | -31.7% (active) |
| COc1cc(/C=C/C(=O)c2ccc(NC(=O)CN3C(=O)NC(C)(c4ccccc4)C3=O)cc2)cc(OC)c1OC (configuration not stated) | 33.9% | 10.9% | 7.31% (active) | 8.07% (active) | 2.86% (active) | -69.7% (active) | 10% | -6.47% (active) | -23.1% (active) |
| O=C(Cn1nc(-c2ccccc2)ccc1=O)NN1C(=O)c2ccccc2C1=O | 96.2% | 110% | 107% | 115% | 81.7% | 106% | 108% | 103% | 92.3% |
| COc1ccc2cc([C@H](C)C(=O)NCc3ccccc3)ccc2c1 | 41.5% | 42.8% | -13.2% (active) | 29.3% | 22.5% | 37% | 50.7% | 39.1% | -20.3% (active) |
